# Test results published in PubChem BioAssay (NCI).
# The panel holds about 79,000 compounds, 15% with a hit somewhere; the sample as a whole holds those more often. Unmarked numbers belong to inactive results. Activity calls are given as the source filed them. Rule as the data show it: active = growth inhibition above about 70%; inactive = the rest.
# Key:
# [1] = NCI Yeast Anticancer Drug Screen. Data for the rad52 strain (AID 147);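 also: 0% = growth of vehicle-treated control cultures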; conditions: S. cerevisiae rad52 mutant growth inhibition, active compounds read high
# Procedure, shortened: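 Yeast strain carrying a DNA damage repair alteration was exposed to test compounds. Growth inhibition was measured relative to vehicle-treated controls.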
# [2] = NCI Yeast Anticancer Drug Screen. Data for the wt1 strain (AID 149);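 also: 0% = growth of vehicle-treated wt1 cultures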; conditions: S. cerevisiae wt1 strain (SPY 50644) growth inhibition, active compounds read high
# Procedure, shortened: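 Vehicle-normalised growth inhibition; strain wt1; compound exposure.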
# [3] = NCI Yeast Anticancer Drug Screen. Data for the rad50EPP+ strain (AID 151);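 also: 0% = growth of vehicle-treated control cultures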; conditions: S. cerevisiae rad50 mutant strain, active compounds read high
# Procedure, shortened: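 Yeast strain carrying rad50 alteration (rad50EPP+) exposed to compounds; growth inhibition measured relative to vehicle-treated controls.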
# [4] = NCI Yeast Anticancer Drug Screen. Data for the rad50 strain (AID 155);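 also: 0% = growth of vehicle-only cultures of the same strain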; conditions: S. cerevisiae rad50 strain growth inhibition, active compounds read high
# Procedure, shortened: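 A DNA repair-deficient yeast mutant serves as the test organism; compound-induced growth inhibition is calculated against vehicle-treated cells.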
# [5] = NCI Yeast Anticancer Drug Screen. Data for the mec2-1 strain (AID 157); conditions: S. cerevisiae mec2-1 strain, active compounds read high
# Procedure, shortened: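 mec2-1 yeast strain, carrying an alteration in DNA damage repair or cell cycle control, was exposed to compounds; growth inhibition was measured relative to vehicle-treated controls.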
# [6] = NCI Yeast Anticancer Drug Screen. Data for the rad14 strain (AID 159);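 also: 0% = growth of vehicle-treated control cultures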; conditions: S. cerevisiae rad14 strain growth inhibition, active compounds read high
# Procedure, shortened: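 Vehicle-treated cultures served as the baseline for growth inhibition of a DNA repair-mutant yeast strain exposed to each compound.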
# [7] = NCI Yeast Anticancer Drug Screen. Data for the sgs1 mgt1 strain (AID 161);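 also: 0% = growth of cultures given vehicle only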; conditions: S. cerevisiae sgs1 mgt1 strain, active compounds read high
# Procedure, shortened: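 Percent growth inhibition was derived by comparing compound-exposed mutant yeast with vehicle-exposed cultures. The strain carries alterations in DNA damage repair.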
# [8] = NCI Yeast Anticancer Drug Screen. Data for the CLN2oe strain (AID 163);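 also: 0% = growth of vehicle-only control cultures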; conditions: S. cerevisiae CLN2oe strain, active compounds read high
# Procedure, shortened: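 Yeast cells carrying a defined cell-cycle control alteration were exposed to test compounds. Growth inhibition was scored against vehicle-treated control cultures.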
# [9] = NCI Yeast Anticancer Drug Screen. Data for the cln2 rad14 strain (AID 165);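 also: 0% = growth equal to vehicle treated cultures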; conditions: S. cerevisiae cln2 rad14 strain, active compounds read high
# Procedure, shortened: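 Yeast carrying cln2 and rad14 alterations (cell cycle control and DNA damage repair) were exposed to compounds. Growth inhibition was measured against vehicle-treated controls.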
# [10] = NCI Yeast Anticancer Drug Screen. Data for the bub3 strain (AID 167); conditions: S. cerevisiae bub3 mutant strain, active compounds read high
# Procedure, shortened: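 Inhibition values come from growth of compound-treated mutant yeast normalised to vehicle-treated controls.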
# [11] = NCI Yeast Anticancer Drug Screen. Data for the wt2 strain (AID 169);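 also: 0% = growth of vehicle-treated yeast cultures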; conditions: S. cerevisiae wt2 strain growth inhibition, active compounds read high
# Procedure, shortened: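 Yeast cells were exposed to test compounds, and growth inhibition was measured relative to vehicle-treated controls.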
# [12] = NCI Yeast Anticancer Drug Screen. Data for the mlh1 strain (AID 171);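 also: 0% = growth of vehicle-treated control cultures of the same strain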; conditions: S. cerevisiae mlh1 strain growth inhibition, active compounds read high
# Procedure, shortened: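 Yeast carrying a defined genetic alteration in DNA damage repair or cell cycle control were exposed to test compounds. Growth inhibition was measured relative to vehicle-treated controls.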
# [13] = NCI Yeast Anticancer Drug Screen. Data for the sgs1 strain (AID 173);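 also: 0% = growth of vehicle-only control cultures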; conditions: S. cerevisiae sgs1 mutant, active compounds read high
# Procedure, shortened: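 Yeast mutant strains carrying defined defects in DNA damage repair or cell cycle control were exposed to test compounds. Growth inhibition was scored against vehicle-treated controls.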
# [14] = NCI Yeast Anticancer Drug Screen. Data for the mlh1 rad18 strain (AID 175); conditions: S. cerevisiae mlh1 rad18 strain growth inhibition, active compounds read high
# Procedure, shortened: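 Growth inhibition of the yeast strain was measured after compound exposure and expressed relative to vehicle-treated controls. The strain carries defined defects in DNA damage repair.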
# [15] = NCI Yeast Anticancer Drug Screen. Data for the rad18 strain (AID 177); conditions: S. cerevisiae rad18 mutant growth inhibition, active compounds read high
# Procedure, shortened: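 Yeast carrying a defined DNA damage repair alteration were exposed to compounds. Growth inhibition was expressed relative to vehicle-treated controls.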
# [16] = NCI Yeast Anticancer Drug Screen. Data for the mgt1 strain (AID 153); conditions: S. cerevisiae mgt1 mutant growth inhibition, active compounds read high
# Procedure, shortened: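 Yeast mgt1 strain (DNA repair/cell-cycle alteration panel) exposed to compounds; growth inhibition measured relative to vehicle-treated controls.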
# [17] = at 5.0 µM (retest, dose inferred, filed as 0.5)
# [18] = at 50.0 µM (retest, dose inferred, filed as 5.0)
smiles,measurement,setting,value
CC1=C(N2CC2)C(=O)c2ccccc2C1=O,growth inhibition,[1]; at 1.2 µM,1%
same,growth inhibition,[1]; at 3.7 µM,11%
same,growth inhibition,[1]; at 11.0 µM,22%
same,growth inhibition,[1]; at 33.0 µM,69%
same,growth inhibition,[1]; at 100.0 µM,97% (active)
same,growth inhibition,[2]; at 1.2 µM,-5%
same,growth inhibition,[2]; at 3.7 µM,-6%
same,growth inhibition,[2]; at 11.0 µM,-6%
same,growth inhibition,[2]; at 33.0 µM,-2%
same,growth inhibition,[2]; at 100.0 µM,41%
same,growth inhibition,[3]; at 1.2 µM,5%
same,growth inhibition,[3]; at 3.7 µM,16%
same,growth inhibition,[3]; at 11.0 µM,48%
same,growth inhibition,[3]; at 33.0 µM,79% (active)
same,growth inhibition,[3]; at 100.0 µM,96% (active)
same,growth inhibition,[4]; at 1.2 µM,1%
same,growth inhibition,[4]; at 3.7 µM,1%
same,growth inhibition,[4]; [17],-103%
same,growth inhibition,[4]; at 11.0 µM,23%
same,growth inhibition,[4]; at 33.0 µM,70% (active)
same,growth inhibition,[4]; [18],84% (active)
same,growth inhibition,[4]; at 50.0 µM,53.7%
same,growth inhibition,[4]; at 100.0 µM,97% (active)
same,growth inhibition,[5]; at 1.2 µM,4%
same,growth inhibition,[5]; at 3.7 µM,3%
same,growth inhibition,[5]; [17],-46%
same,growth inhibition,[5]; at 11.0 µM,6%
same,growth inhibition,[5]; at 33.0 µM,11%
same,growth inhibition,[5]; [18],4%
same,growth inhibition,[5]; at 50.0 µM,19.8%
same,growth inhibition,[5]; at 100.0 µM,49%
same,growth inhibition,[6]; at 1.2 µM,2%
same,growth inhibition,[6]; at 3.7 µM,3%
same,growth inhibition,[6]; at 11.0 µM,14%
same,growth inhibition,[6]; at 33.0 µM,32%
same,growth inhibition,[6]; at 100.0 µM,92% (active)
same,growth inhibition,[7]; [17],-41%
same,growth inhibition,[7]; [18],72% (active)
same,growth inhibition,[7]; at 50.0 µM,43%
same,growth inhibition,[8]; at 1.2 µM,-1%
same,growth inhibition,[8]; at 3.7 µM,0%
same,growth inhibition,[8]; at 11.0 µM,0%
same,growth inhibition,[8]; at 33.0 µM,2%
same,growth inhibition,[8]; at 100.0 µM,39%
same,growth inhibition,[9]; [17],-60%
same,growth inhibition,[9]; [18],48%
same,growth inhibition,[9]; at 50.0 µM,-6.55%
same,growth inhibition,[10]; at 1.2 µM,-3%
same,growth inhibition,[10]; at 3.7 µM,-2%
same,growth inhibition,[10]; [17],-64%
same,growth inhibition,[10]; at 11.0 µM,2%
same,growth inhibition,[10]; at 33.0 µM,16%
same,growth inhibition,[10]; [18],16%
same,growth inhibition,[10]; at 50.0 µM,-8.05%
same,growth inhibition,[10]; at 100.0 µM,66%
same,growth inhibition,[11]; at 1.2 µM,0%
same,growth inhibition,[11]; at 3.7 µM,1%
same,growth inhibition,[11]; at 11.0 µM,2%
same,growth inhibition,[11]; at 33.0 µM,0%
same,growth inhibition,[11]; at 100.0 µM,34%
same,growth inhibition,[12]; at 1.2 µM,7%
same,growth inhibition,[12]; at 3.7 µM,-3%
same,growth inhibition,[12]; at 11.0 µM,2%
same,growth inhibition,[12]; at 33.0 µM,9%
same,growth inhibition,[12]; at 100.0 µM,64%
same,growth inhibition,[13]; at 1.2 µM,0%
same,growth inhibition,[13]; at 3.7 µM,10%
same,growth inhibition,[13]; at 11.0 µM,36%
same,growth inhibition,[13]; at 33.0 µM,67%
same,growth inhibition,[13]; at 100.0 µM,96% (active)
same,growth inhibition,[14]; [17],-99%
same,growth inhibition,[14]; [18],65%
same,growth inhibition,[14]; at 50.0 µM,46.2%
same,growth inhibition,[15]; at 1.2 µM,36%
same,growth inhibition,[15]; at 3.7 µM,72% (active)
same,growth inhibition,[15]; at 11.0 µM,91% (active)
same,growth inhibition,[15]; at 33.0 µM,96% (active)
same,growth inhibition,[15]; at 100.0 µM,98% (active)
Br[Se]c1ccccn1,growth inhibition,[1]; at 1.2 µM,2%
same,growth inhibition,[1]; at 3.7 µM,53%
same,growth inhibition,[1]; at 11.0 µM,97% (active)
same,growth inhibition,[1]; at 33.0 µM,99% (active)
same,growth inhibition,[1]; at 100.0 µM,98% (active)
same,growth inhibition,[2]; at 1.2 µM,2%
same,growth inhibition,[2]; at 3.7 µM,10%
same,growth inhibition,[2]; at 11.0 µM,58%
same,growth inhibition,[2]; at 33.0 µM,99% (active)
same,growth inhibition,[2]; at 100.0 µM,99% (active)
same,growth inhibition,[16]; at 1.2 µM,-3%
same,growth inhibition,[16]; at 3.7 µM,12%
same,growth inhibition,[16]; at 11.0 µM,79% (active)
same,growth inhibition,[16]; at 33.0 µM,99% (active)
same,growth inhibition,[16]; at 100.0 µM,99% (active)
same,growth inhibition,[4]; at 1.2 µM,5%
same,growth inhibition,[4]; at 3.7 µM,91% (active)
same,growth inhibition,[4]; [17],44%
same,growth inhibition,[4]; at 11.0 µM,97% (active)
same,growth inhibition,[4]; at 33.0 µM,98% (active)
same,growth inhibition,[4]; [18],99% (active)
same,growth inhibition,[4]; at 50.0 µM,99.5% (active)
same,growth inhibition,[4]; at 100.0 µM,98% (active)
same,growth inhibition,[5]; at 1.2 µM,0%
same,growth inhibition,[5]; at 3.7 µM,34%
same,growth inhibition,[5]; [17],29%
same,growth inhibition,[5]; at 11.0 µM,89% (active)
same,growth inhibition,[5]; at 33.0 µM,99% (active)
same,growth inhibition,[5]; [18],100% (active)
same,growth inhibition,[5]; at 50.0 µM,99.8% (active)
same,growth inhibition,[5]; at 100.0 µM,99% (active)
same,growth inhibition,[6]; at 1.2 µM,5%
same,growth inhibition,[6]; at 3.7 µM,36%
same,growth inhibition,[6]; at 11.0 µM,99% (active)
same,growth inhibition,[6]; at 33.0 µM,99% (active)
same,growth inhibition,[6]; at 100.0 µM,99% (active)
same,growth inhibition,[7]; [17],-5%
same,growth inhibition,[7]; [18],99% (active)
same,growth inhibition,[7]; at 50.0 µM,99.6% (active)
same,growth inhibition,[8]; at 1.2 µM,-11%
same,growth inhibition,[8]; at 3.7 µM,11%
same,growth inhibition,[8]; at 11.0 µM,62%
same,growth inhibition,[8]; at 33.0 µM,99% (active)
same,growth inhibition,[8]; at 100.0 µM,99% (active)
same,growth inhibition,[9]; [17],9%
same,growth inhibition,[9]; [18],99% (active)
same,growth inhibition,[9]; at 50.0 µM,98.3% (active)
same,growth inhibition,[10]; at 1.2 µM,-2%
same,growth inhibition,[10]; at 3.7 µM,20%
same,growth inhibition,[10]; [17],75% (active)
same,growth inhibition,[10]; at 11.0 µM,93% (active)
same,growth inhibition,[10]; at 33.0 µM,98% (active)
same,growth inhibition,[10]; [18],100% (active)
same,growth inhibition,[10]; at 50.0 µM,99.7% (active)
same,growth inhibition,[10]; at 100.0 µM,98% (active)
same,growth inhibition,[11]; at 1.2 µM,1%
same,growth inhibition,[11]; at 3.7 µM,14%
same,growth inhibition,[11]; at 11.0 µM,80% (active)
same,growth inhibition,[11]; at 33.0 µM,99% (active)
same,growth inhibition,[11]; at 100.0 µM,99% (active)
same,growth inhibition,[12]; at 1.2 µM,-1%
same,growth inhibition,[12]; at 3.7 µM,22%
same,growth inhibition,[12]; at 11.0 µM,84% (active)
same,growth inhibition,[12]; at 33.0 µM,99% (active)
same,growth inhibition,[12]; at 100.0 µM,99% (active)
same,growth inhibition,[13]; at 1.2 µM,0%
same,growth inhibition,[13]; at 3.7 µM,23%
same,growth inhibition,[13]; at 11.0 µM,83% (active)
same,growth inhibition,[13]; at 33.0 µM,99% (active)
same,growth inhibition,[13]; at 100.0 µM,99% (active)
same,growth inhibition,[14]; [17],31%
same,growth inhibition,[14]; [18],99% (active)
same,growth inhibition,[14]; at 50.0 µM,99.7% (active)
same,growth inhibition,[15]; at 1.2 µM,1%
same,growth inhibition,[15]; at 3.7 µM,65%
same,growth inhibition,[15]; at 11.0 µM,96% (active)
same,growth inhibition,[15]; at 33.0 µM,98% (active)
same,growth inhibition,[15]; at 100.0 µM,98% (active)
